Experimental findings from PubChem BioAssay AID938 (National Center for Advancing Translational Sciences (NCATS), 2007) are described below.

Structures are written as SMILES. “And” between values parts separate entries of the source, which are not always exact repeats. Identical values can stand only once. The campaign covered roughly 73,000 compounds. About 1,800 (2.5%) were called active. Entries that show only a call come without a potency. Roughly 13% stayed inconclusive and do not appear here. The call rests on the fitted dose curve; in most records, active means well fitted activation curve with a large enough effect; inconclusive means small, poorly fitted or top-dose-only effect; inactive means no such curve, though single readings can be large or run the other way. The sample as a whole holds a higher share of actives than the screen did.
Potency means the concentration at half of the fitted maximal effect.

This assay is described as follows: qHTS Assay for Agonists of the Thyroid Stimulating Hormone Receptor: Activators of Intracellular cAMP Concentrations in Parental HEK 293. Further: nearly all actives have a fitted effect of over 55% in size. The settings on record: parental HEK293 CNG cAMP sensor, membrane potential fluorescence; series mostly up to 57.1 µM. The method, boiled down:
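Parental HEK 293 cells stably expressing a cAMP-gated CNG channel were loaded with membrane potential dye containing 100 uM RO 20-1724 for 60 min. Compound added for 30 min; depolarization read as fluorescence intensity at 590 nm.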
Background: In qHTS, concentration-response curves come from the screen itself.
As for `CCOc1ccccc1C(=O)NCc1ccco1`, the Potency result is “inactive”.
In the case of `CCOC(=O)c1ccc(N2C(=O)CC(N3CCC(C(=O)OCC)CC3)C2=O)cc1` (stereo not given), the Potency entry was “inactive”.
With `CC(=O)OCC1OC(C#CCCCc2ccccc2)C=CC1OC(C)=O` (stereo not given), the activation was -0.905% [at 11.4 µM] (inactive).
Take `CCSC(C)CC1C/C(=N/O)c2c(C)noc2C1` (stereo not given): the Potency entry was “inactive”.
For the compound `O=C(Nc1nnc(CCc2ccccc2)s1)C1CCCO1` (stereo not given), the Potency result is “inactive”.
As for `CC(=O)c1cnc(Nc2nc(C)c3cc(C)ccc3n2)nc1C`, the Potency entry was “inactive”.
As to `Cc1ccc(-c2nc(CS(=O)CC(=O)N3CCN(c4ncccn4)CC3)c(C)o2)cc1` (stereo not given), the Potency entry was “inactive”.
As for `CC1(C)OC(C(O)(c2ccccc2)c2ccccc2)C(C(O)(c2ccccc2)c2ccccc2)O1` (stereo not given), the activation is 25.8% [at 11.4 µM] (inactive).
`O=C(CC1N=C2c3ccccc3N=C(SCc3ccccc3Cl)N2C1=O)NCc1ccco1` (stereo not given): the Potency is 15.8 µM (active).
On to `COc1ccc(NC(=O)N2CC3(CCN(C(=O)c4cccn4C)CC3)C2)cc1`, for which the Potency entry was “inactive”.
`Cc1noc(C)c1-c1cc(NCc2cccnc2)ncn1`: the Potency result was “inactive”.
As for `Cc1ccc(NC(=O)CSc2nnc(-c3cnccn3)n2Cc2ccco2)cc1C`, the Potency entry is “inactive”.
With `N#Cc1nc(COc2ccc(Cl)cc2)oc1N1CCCC1`, the Potency is 15.8 µM (active).
Consider `COCCNC(=O)C(c1ccc(C)o1)N(Cc1cccs1)C(=O)c1snc(C(N)=O)c1N` (stereo not given), for which the Potency result is “inactive”.
As to `COC(=O)Cn1cc(C(=O)c2cccs2)c2ccccc21`, the Potency result was “inactive”.
As to `C/C(=C\C(=O)c1ccccc1)Nc1cccc(O)c1`, the activation was 5.02% [at 11.4 µM] (inactive).
Regarding `COc1ccc(C2C3=C(OC(C)=O)c4ccccc4C3=Nc3c2c(=O)n(C)c(=O)n3C)cc1` (stereo not given), the Potency was 10 µM (active).
As to `CO[C@@H]1COC(=O)C/C=C\[C@H](C)[C@@H](NS(=O)(=O)c2ccc(C)cc2)COC(=O)C/C=C\[C@@H]1C`, the activation is 2.07% [at 11.4 µM] (inactive) and 4.9% [at 11.4 µM] (inactive).
Turning to `COc1cccc([C@H](O)Cn2cc(-c3ccc(CON=C(C)C)cc3)nn2)c1`, the activation is 14.1% [at 11.4 µM] (inactive).
`COc1ccc(CCN2CNc3c(c(=O)n(C)c(=O)n3C)C2)cc1OC`: the Potency result was “inactive”.
Turning to `COc1ccc(CNc2ncncc2-c2ccccc2OC)c(OC)c1`, the Potency is 25.1 µM (active).
The same measure, in the same setting: the entry for `CCn1c(CNc2ccc(OC)cc2)nnc1SCC(=O)c1ccc(OC)cc1` is “inactive”; for `O=C(CN1CCN(c2ccccc2F)CC1)c1ccc2c(c1)OCO2` it is “inactive”; for `CC(Cc1ccccc1)C(=O)N(C)Cc1ccccc1` (stereo not given) it is “inactive”.
As for `CCOC(=O)c1ccc(COC(=O)c2cc(=O)[nH]c3ccccc23)o1`, the Potency entry is “inactive”.
For the compound `CC(C)[C@H](NC(=O)Nc1ccc(S(N)(=O)=O)cc1)C(=O)O`, the Potency result is “inactive”.
Regarding `O=C(NCc1ccco1)c1nc(-c2ccccc2)n(-c2ccccc2)n1`, the Potency entry is “inactive”.
For the compound `Cc1ccc(OCc2nc(C#N)c(N3CCCC3)o2)cc1`, the Potency is 20 µM (active).
As for `Cc1ccc(S(=O)(=O)Cn2nnnc2CN2CCN(Cc3ccc4c(c3)OCO4)CC2)cc1`, the Potency result was “inactive”.
Consider `CCc1ccc2oc(=O)cc(CN3CCCCC3C)c2c1` (stereo not given), for which the Potency was 25.1 µM (active).
As for `O=c1c2ccccc2nnn1CSc1nc2sc3c(c2c(=O)n1CC1CCCO1)CCC3` (stereo not given), the Potency result was “inactive”.
For `CC1CN(C(=O)c2ccc3c(c2)OCO3)OC(c2ccccc2)O1` (stereo not given), the Potency entry is “inactive”.
As for `COC(=O)c1oc2ccc(Br)cc2c1NC(C)=O`, the Potency result is “inactive”.
`CC(=O)Nc1ccc(N2CCOCC2)c(C(=O)Nc2cccc(C)c2)c1`: the Potency entry is “inactive”.
In the case of `Cc1ccc(C(C(=O)NC2CCCCC2)N(C(=O)c2csnn2)C2CC2)o1` (stereo not given), the Potency result was “inactive”.
Still for that read-out and setting: under `O=C(CSc1nnc(-c2cccs2)n1Cc1ccco1)c1ccc2c(c1)OCO2` stands 31.6 µM (active).
In the case of `CCOC(=O)c1cc2occc2n1CC(=O)N1CCN(C(=O)c2ccco2)CC1`, the Potency result was “inactive”.
For the compound `C=CC(=O)c1ccc2ccccc2c1`, the Potency entry was “inactive”.
With `COC(=O)c1ccc(NC(=O)c2ccco2)cc1`, the Potency entry was “inactive”.
In the case of `O=C(CSc1nnc(-c2cccs2)n1-c1ccccc1)NCc1ccco1`, the Potency result was “inactive”.
Same read-out and setting: the entry for `Cc1cccc2cc(CN(Cc3cccs3)C(c3nnnn3C3CCCC3)C(C)C)c(=O)[nH]c12` (stereo not given) is “inactive”.
For `CC(=O)N1CCC2(CCCN(c3ncccn3)C2)CC1`, the Potency entry was “inactive”.
Take `c1ccc(Oc2ccccc2)cc1`: the Potency entry is “inactive”.
For the compound `Fc1ccc(Cn2nnnc2C(c2cccs2)N2CCCCCC2)cc1` (stereo not given), the Potency was 31.6 µM (active).
Regarding `Cn1c(CNc2nc(-c3ccccc3)cs2)nnc1SCC(=O)c1ccccc1`, the Potency result was “inactive”.
Turning to `CCC(C)(C)N=C(NC#N)Nc1cccnc1`, the Potency result is “inactive”.
`O=C(CN1C(=O)CSc2ncccc21)N1CCOCC1`: the Potency entry was “inactive”.
On the same count and under the same terms, the figure for `CCOC(=O)c1cc2sccc2n1Cc1ccc(C#N)cc1` is 15.8 µM (active).
Take `O=c1[nH][nH]c(=O)c2cc(N3CCCC3)ccc12`: the Potency entry was “inactive”.
Same read-out and setting: under `O=C(CSC1=Nc2ccccc2C2=NC(c3ccccc3)C(=O)N12)NCC1CCCO1` (stereo not given) stands “inactive”.
As for `O=C(Nc1ccc(S(=O)(=O)N2CCCCC2)cc1)c1cnccn1`, the Potency entry is “inactive”.
The same measure, in the same setting: the entry for `COCCCNC(=O)CSc1nc2ccc(N3CCOCC3)cc2c(=O)n1CCc1ccccc1` is “inactive”; for `COc1ccc(NC(=O)CCNC(=O)Cn2ccc3ccccc3c2=O)c(OC)c1` it is “inactive”.
As to `O=C(CC1CCCCC1)Nc1c2c(nn1-c1ccc(F)cc1)CS(=O)(=O)C2`, the Potency is 15.8 µM (active).
`COCCNc1nc(-n2nc(C)cc2C)nc2sc3c(c12)CCCC3`: the Potency was 15.8 µM (active).
Consider `O=NO`, for which the Potency entry is “inactive”.
On the same count and under the same terms, the entry for `CCCC(=O)C1=C(N(C)c2ccccc2)CC(C)(C)C(C(=O)OC)C1=O` (stereo not given) is “inactive”; for `CCC(C(=O)NC1CCCC1)N(C(=O)c1snc(C(N)=O)c1N)c1ccc2c(c1)OCCO2` (stereo not given) it is 25.1 µM (active); for `CC(=O)NC(C)c1nc2ccccc2n1Cc1ccccc1F` (stereo not given) it is “inactive”.
For `Cc1nc2c(c(=O)n1Cc1ccco1)c1nc3ccccc3nc1n2Cc1ccccc1`, the Potency result was “inactive”.
Regarding `Cc1ccc(N2CCN(S(=O)(=O)c3ccc(F)cc3)CC2)c(C)c1`, the Potency result is “inactive”.
On the same count and under the same terms, the entry for `CCOC(=O)C1CCN(C(=O)Cn2cc(C#N)c3ccccc32)CC1` is “inactive”; for `O=C(CNC(=O)c1ccc(Cl)cc1Cl)NCC(=O)Nc1ccccc1N1CCOCC1` it is “inactive”; for `N#CCCN1CCN(S(=O)(=O)c2ccc(S(=O)(=O)NC3CC3)cc2)CC1` it is “inactive”.
On the same count and under the same terms, under `Cc1cccc(OCc2nnc(SCn3nnc4ccccc4c3=O)o2)c1` stands 25.1 µM (active).
